Test results: the supplement of paper PMC3334620
Over roughly 33,000 sequences, “E-score (-0.5 to 0.5)” has its median near -0.04; the highest 2% begin near 0.36. The entries come from a sample that favours the highest values as a whole.

Molecular target: T1, Hmlalpha2 (UniProt P0CY09)
T1 sequence: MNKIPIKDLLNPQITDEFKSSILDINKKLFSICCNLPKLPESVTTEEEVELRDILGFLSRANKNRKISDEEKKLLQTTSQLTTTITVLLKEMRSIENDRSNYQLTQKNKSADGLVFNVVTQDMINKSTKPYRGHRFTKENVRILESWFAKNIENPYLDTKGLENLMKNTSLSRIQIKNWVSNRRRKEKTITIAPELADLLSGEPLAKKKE
Experiment: PBM E-score (8-mer binding enrichment) (E-score (-0.5 to 0.5)); higher = stronger / more preferred TF binding
Details: protein concentration: 200 nM; construct: GST-full length
Protocol: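 Universal 'all 10-mer' protein binding microarrays (Agilent AMADID 015681) probed with GST-tagged S. cerevisiae TFs (full-length or DBD) made by in vitro transcription/translation (PURExpress), about 100-200 nM. Bound TF was detected with fluorescent anti-GST. Each ungapped 8-mer (which stands for itself and its reverse complement) is scored by the PBM enrichment score (E-score), a modified Wilcoxon-Mann-Whitney statistic from -0.5 to +0.5, computed with the Universal PBM Analysis Suite. Scale: above 0.35 generally sequence-specific binding.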

Sequence	PBM E-score
ACTTAGGA	-0.0292
CTTTCTTC	-0.09
TTCTGAAA	0.0341
GCTTACAA	0.275
CAAGATGA	-0.0169
CGAAACTC	-0.242
AACATGCA	0.417
GAGTTAGA	-0.0875
CCATCACA	0.00393
AACGCGTG	0.336
ATGAAACC	0.0645
GCAAAACC	-0.272
CGAATTCA	-0.0293
AAAACACT	0.148
CGTCGAAC	0.0323
ATGGAGAG	-0.115
ATAACAGG	0.194
CTTGGCAA	-0.143
CTTACATA	0.426
AAGACAGT	-0.0478
CGTGTACA	0.467
ACATGTTC	0.371
ATCACACA	0.228
AGCGCGCA	0.0691
GTGTAGAA	0.445
ATACATAT	0.393

Sequence	PBM E-score
CAATGTAA	0.435
AATACATG	0.482
ATTATGTC	0.164
GTATACAC	0.416
CACAGAGA	0.0962
TATTTACA	0.463
CGTAAAAA	0.345
AAAACATG	0.434
GTATCCTA	0.0388
TATGTAGA	0.424
ACTTGGAT	0.0128
ATGTCAAC	0.374
AACATAGG	0.38
CAATAACA	0.239
ACACGTAT	0.369
CGGTGGTA	-0.0335
CTATTAGA	-0.0387
GCCTAGAA	-0.187
AGGCCTTC	-0.156
TAGTACAA	0.244
ATGTGTGA	0.202
AATATACA	0.34
CGCCTGGC	-0.0832
GTCAAGTA	0.201
AGATTTAT	0.0596
AACAGGTG	0.184

Sequence	PBM E-score
TAGGCGGA	0.0174
GACATGAC	0.29
TCTCTGAA	-0.162
ATGTGTTC	0.233
CTCGAGTC	-0.178
AGGGTAAA	0.0323
TAATTAGA	0.167
CTAAGATC	-0.0578
ATGGGAAT	0.0681
AGAAGGCC	-0.213
GCTAGCGA	-0.117
AAGATCAG	-0.187
ACAGAAAT	0.107
AGGGGAGG	-0.299
ACCTAAAC	0.098
ACACGCGA	0.378
ACGTAACA	0.385
CATACATA	0.329
ACTCTCCC	-0.283
GTACGCAA	0.155
CTAGATCC	-0.22
AATGTAGT	0.249
CTCTAGAC	-0.116
AACGTGTC	0.263
ATCCACAT	0.158
AGTGTTAT	0.269

Sequence	PBM E-score
CATTTACA	0.442
GCCACGAC	-0.0179
CCATGAAC	-0.0422
GGCTTATA	-0.0133
CTATTACA	0.442
ACGCGTAT	0.357
ACTAAACA	0.196
AATGTACG	0.108
CTATAATA	-0.00916
CATGTGAC	0.19
CTTTGGTC	-0.0966
ACGCGTAA	0.394
AGTGCAAT	0.00712
AGGTGTAA	0.317
CGTATCCA	-0.0445
AGGTATGG	-0.317
TCATACAA	0.0397
CCGGCGGA	-0.234
GAATACGC	0.357
CAGGCGAA	0.0909
CCGTGTTA	0.44
GGGTAAAC	0.0624
CCTCTCAC	-0.127
GGGTTACA	0.218
AGCAACAC	0.26
CCTTAGAG	-0.462

Sequence	PBM E-score
GAACATAA	0.191
CGAAGCGA	-0.131
ATTTACGC	0.347
CCTCCCGC	-0.0916
GGTATGGA	-0.18
AGCGTAAG	-0.106
ACATGATG	0.348
CAGGAGCA	-0.173
ATCAAAAA	0.0225
CCAGGACG	0.0263
ATGAGGCC	-0.277
GATTTACA	0.429
CTAGTTCA	0.0551
CGGGGAGA	-0.256
ATGTTTAG	0.33
GTTGTGCA	-0.00044
TATACACA	0.437
AAATTACT	0.209
CCTGTTAA	0.288
ACGTGTCA	0.392
ACATGAAG	0.338
CTGTTTCC	-0.11
AATAACAA	0.267
ATGTATAC	0.435
ACACGGGA	0.371
GTAATTAC	0.452

Sequence	PBM E-score
ATGTACTG	0.351
GGTAATAA	0.178
GCGTCTCC	-0.033
GACATTTA	0.191
CAGGGCCG	-0.121
AATAACTG	0.0798
CTGTAATA	0.286
CATACATG	0.382
CCATGTGA	0.184
ACATTGCG	0.249
ATGGTCAC	-0.0853
CCGGACAA	0.0112
ATGTGTAC	0.372
TCATAGCA	-0.0434
GCTGAATA	0.0885
GCTGTTAA	0.262
TAGTGTCA	0.0999
CGTAGCAG	-0.129
ACGGACAT	-0.0204
TATGTTAA	0.459
CGCAATGA	0.0708
CGCTAAAC	0.0834
AACACGAA	0.386
ATATCGGA	-0.0245
GTATTATA	0.318
CATAATAA	0.281

Sequence	PBM E-score
TGGATACA	0.17
AATGTACA	0.366
TGTTGTAA	0.401
ACTTAGAT	0.132
AGAGAATG	-0.0972
AGCATGAA	0.0173
ACTACTTG	0.154
GACTACTC	-0.0288
ACATGCGG	0.289
CTACACTA	0.208
AGTGTTAG	0.0767
TATCTACA	0.371
AGCTGTTA	0.0595
GCGCCAAC	-0.0446
GTTTAAAA	0.215
CGACAATC	-0.19
AGGTAAAT	0.24
ATCTTGTG	-0.0105
ACGTTAAG	0.255
CGATTACA	0.461
